Hits are enriched below; roughly 2.6% of the tested compounds scored in any of these assays.
TRPV1 agonist: HTS Assay for Compounds that Act as Agonists of the Vanilloid Receptor 1; Transient receptor potential cation channel subfamily V member 1 (Homo sapiens), Q8NER1; TRPV1-expressing cells, Fluo-8 calcium influx, agonist mode; activation, % at 8.33 µM; 320,000 tested, 0.19% active; AID 540275, 2011; in the data active = activation above about 80%; inconclusive = between about 30% and that limit; note: 0% is about no effect
Target sequence (Q8NER1 whole entry, looked up): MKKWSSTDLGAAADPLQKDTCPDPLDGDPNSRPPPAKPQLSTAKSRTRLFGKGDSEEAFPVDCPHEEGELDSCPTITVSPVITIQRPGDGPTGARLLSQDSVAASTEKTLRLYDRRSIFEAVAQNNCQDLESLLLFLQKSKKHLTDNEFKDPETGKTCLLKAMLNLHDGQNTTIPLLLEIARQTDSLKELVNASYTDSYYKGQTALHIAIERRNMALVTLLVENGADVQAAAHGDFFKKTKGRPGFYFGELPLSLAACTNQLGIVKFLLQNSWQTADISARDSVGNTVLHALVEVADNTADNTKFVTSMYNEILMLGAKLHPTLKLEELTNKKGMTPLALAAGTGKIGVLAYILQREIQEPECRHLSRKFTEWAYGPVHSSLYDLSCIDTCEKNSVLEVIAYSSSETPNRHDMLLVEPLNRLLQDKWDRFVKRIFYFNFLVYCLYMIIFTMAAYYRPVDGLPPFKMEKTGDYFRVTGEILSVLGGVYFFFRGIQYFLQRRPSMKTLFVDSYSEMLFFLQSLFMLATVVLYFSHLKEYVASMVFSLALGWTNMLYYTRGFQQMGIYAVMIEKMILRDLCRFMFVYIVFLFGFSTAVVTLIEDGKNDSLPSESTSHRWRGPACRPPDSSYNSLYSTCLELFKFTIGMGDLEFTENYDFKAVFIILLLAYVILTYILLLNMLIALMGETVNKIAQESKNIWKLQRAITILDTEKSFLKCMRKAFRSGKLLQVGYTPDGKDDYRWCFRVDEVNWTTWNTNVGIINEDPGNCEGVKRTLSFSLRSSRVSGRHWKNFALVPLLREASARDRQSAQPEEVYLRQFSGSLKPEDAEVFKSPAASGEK
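TRPV1-expressing cells were cultured overnight at 35.5C and loaded with Fluo-8 calcium dye for 40 to 90 min at room temperature. After a 10 s baseline, compound was added and calcium influx was read kinetically for 3 min (ex 480/em 520 nm).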
KCNH2 WT inh: qHTS for Inhibitors of KCHN2 3.1: Wildtype qHTS. Voltage-gated inwardly rectifying potassium channel KCNH2 (Homo sapiens), Q12809. U2OS, BacMam KCNH2, thallium flux FluxOr; active compounds read low. activity change, % at 1.84 µM. 340,000 tested, 0.37% active;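 active = maximum activity change below -70%; inconclusive = maximum activity change between -70% and -50%; inactive = maximum activity change above -50%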; note: % is set by controls: 0 for no effect and ±100 for the full control effect
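U2OS cells were transduced with wild-type KCNH2 virus (2.03 x 10^8 / mL) for 4 h at room temperature, then cultured overnight at 37 C. Thallium flux was read with FluxOr dye. Rate constants were normalized to DMSO controls.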
ClpP mod: qHTS Assay for Activators of ClpP; ATP-dependent Clp protease proteolytic subunit (Bacillus subtilis (strain 168)), P80244; purified B. subtilis ClpP, FRET peptide cleavage, 20 min; Potency, µM (titrated, usually from 57.5 µM), for inactives: at the highest dose activity change, negative = active; 340,000 tested, 1.9% active; AID 651965, 2013; active = well fitted falling curve with a large enough effect; inconclusive = small, poorly fitted or top-dose-only effect; inactive = no such curve, though single readings can be large or run the other way; note: potency is the fitted concentration of half-maximal effect; the source files actives as falling curves though it sought activators and does not explain the sign; nearly all actives have a fitted effect of over 65% in size
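Purified B. subtilis ClpP, 10 microg/mL final in Tris/HCl pH8 with KCl, BSA, glycerol and Tween-20, cleaved an Abz/nitrotyrosine-quenched decapeptide. Fluorescence (ex 320, em 430) was read at 0 and 20 min at room temperature. Delta was normalized to 5.8 microM ADEP and DMSO/no-enzyme controls.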
TRPV1 PAM: HTS Assay for Compounds that Act as Potentiators of the Vanilloid Receptor 1; Transient receptor potential cation channel subfamily V member 1 (Homo sapiens), Q8NER1; TRPV1-expressing cells, Fluo-8 calcium influx, capsaicin EC20 potentiation; potentiation, % at 8.33 µM; 320,000 tested, 0.02% active; in the data active = potentiation above about 80%; inconclusive = between about 30% and that limit; note: 0% is about no effect
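TRPV1-expressing cells were cultured overnight at 35.5C and loaded with Fluo-8 calcium dye for 40 to 90 min at room temperature. After a 10 s baseline, compound was added and calcium influx was read kinetically for 3 min (ex 480/em 520 nm).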
p53 reactivation: qHTS assay for re-activators of p53 using a Luc reporter; AID 504706, 2011; H1299 p53-A138V BP100-luciferase reporter, luminescence, 24 h; Potency, µM (titrated, usually from 92.2 µM), for inactives: at the highest dose activity change, positive = activation, hits mostly activators; 320,000 tested, 0.063% active; active = well fitted activation curve with a large enough effect; inconclusive = small, poorly fitted or top-dose-only effect; inactive = no such curve, though single readings can be large or run the other way; note: potency is the fitted concentration of half-maximal effect; % of control where 0% means no effect; nearly all actives have a fitted effect of over 45% in size
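p53-null H1299 cells stably carrying temperature-sensitive p53-A138V and a BP100-luciferase reporter were pinned with compounds (4-point, 1:5 series) and held 24 hrs at 37 deg C. Luminescence was read 10 min after detection reagent.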
KCNH2 3.1 block: qHTS for Inhibitors of KCHN2 3.1: Mutant qHTS. Potassium voltage-gated channel subfamily H member 2, brain isoform KCNH2 3.1 (human). 340,000 tested, 0.95% active. AID 720553, 2013. U2OS KCNH2 3.1, thallium flux FluxOr; active compounds read low. activity change, % (tested at about 1.8 µM);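 active = maximum activity change below -70%; inconclusive = maximum activity change from -70% to -50%; inactive = maximum activity change above -50%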;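 note: thallium influx rate constant from kinetic fluorescence after stimulation buffer; % is set by controls: 0 for no effect and ±100 for the full control effect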
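FluxOr-based Tl+ influx in U2OS cells transduced with KCNH2 3.1 virus; rate constants normalized to DMSO controls.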
Starred values were filed as active, the others as inactive; ? = inconclusive; . = no result shown.

SMILES | TRPV1 agonist | KCNH2 WT inh | ClpP mod | TRPV1 PAM | p53 reactivation | KCNH2 3.1 block
O=c1c2cc(NC(=S)NCCN3CCCCCC3)ccc2nc2n1CCCCC2 | 0 | 5 | -1% | -3 | 8% | -11
CC[C@@H](NC(=O)[C@H](Cc1ccccc1)NC(=O)CC[C@H]1O[C@@H](n2ccc(=O)[nH]c2=O)[C@H](O)[C@@H]1O)c1ccccc1 | . | . | 0% | . | . | .
O=C(CSc1nc2ccccc2[nH]1)N1CCN(c2ccc(F)cc2)CC1 | 0 | 16 | 4% | -4 | -3% | 4
COc1ccc(NC(=O)CSc2nnc(-c3ccccc3Cl)n2Cc2ccco2)c(OC)c1 | 6 | 0 | -3% | 19 | -4% | 1
Nc1ccccc1/C=C/c1ccnc2ccccc12 | . | . | 1% | . | . | .
O=C1C2C3C=CC(C3)C2C(=O)N1c1ccc(-c2nc3ccccc3o2)cc1 (configuration not stated) | -1 | 8 | 6.3µM* | -5 | . | 5
CC(C)C[C@@H](CN1CCCC1CN1C(=S)NC[C@@H]1Cc1ccc(O)cc1)N1C[C@H](Cc2ccc(O)cc2)N(CCc2ccccc2)C1=S (some centres not stated) | . | -121* | -4% | . | . | -79*
O=C(Nc1ccc(Oc2ccc3ccccc3c2)cc1)c1ccco1 | ? | -3 | 16µM* | -3 | -11% | -18
CC12Cc3ccc4ccccc4c3C=C1C[N+](C)(C)C2 (configuration not stated) | -1 | -5 | -1% | 13 | 0% | 0
COc1ccc(CN(Cc2cc3cc4c(cc3[nH]c2=O)OCO4)C(=O)NC2CCCCC2)cc1 | 8 | 21 | 22µM* | 10 | -15% | -1
CC(=O)c1cccc(NC(=O)/C=C/c2ccc([N+](=O)[O-])s2)c1 | 84* | -2 | . | -18 | 11% | -8
CCCCC(=O)N1CCCC(c2nc(-c3cccc(OC)c3)no2)C1 (configuration not stated) | 8 | -4 | 1% | -5 | 5% | -12
Cc1ccccc1NC(=O)c1ccc(NC(=O)C2CCCO2)cc1 (configuration not stated) | 0 | -2 | 16µM* | 6 | ? | 5
O=C(c1ccc(-c2ccccc2)cc1)C1CCCN(Cc2ccncc2)C1 (configuration not stated) | -1 | -1 | . | 4 | 22% | 1
CN1CC(=O)N(CC(=O)Nc2cccc(C#N)c2)c2ccccc2C1=O | . | . | 1% | . | . | .
C#CCNC(=O)C1CCN(c2ccc(S(=O)(=O)N3CCOCC3)cc2Cl)CC1 | 82* | -3 | -4% | -11 | -1% | -2
CC(C#N)(NC(=O)COC(=O)c1ccccc1NCCO)C1CC1 (configuration not stated) | -1 | -16 | 25µM* | -6 | 3% | 2
O=c1[nH]c(/C=C/c2ccccn2)nc2ccccc12 | 1 | -5 | -16% | -3 | 11µM* | 12
COc1ccc(-n2c(COc3ccc(Cl)cc3)nnc2SCc2ccc(C#N)cc2)cc1 | 19 | 4 | -2% | -5 | -8% | -79*
COc1cc(C(=O)Nc2cccc(OCc3cc(=O)n4c(C)csc4n3)c2)cc(OC)c1OC | . | . | -10% | . | . | .
C=CCN(c1ccccc1)S(=O)(=O)c1cccc(C(=O)NCC2CCCO2)c1 (configuration not stated) | 18 | 2 | 28µM* | -21 | 17% | 26
CCC(C)n1c(S(=O)(=O)O)nc2ccccc21 (configuration not stated) | 0 | -184* | 0% | 17 | 8% | -12
O=C1CCCCCC[C@@H](O)[C@H](O)C[C@H](c2ccccc2)O1 | . | . | 2% | . | . | .
